RORg inh: qHTS for inhibitors of ROR gamma transcriptional activity; Drosophila S2 Gal4-RORgamma UAS-luciferase reporter, 20 h; Potency, µM (top dose mostly 53.6 µM), inactives show top-dose activity change, negative = inhibition, hits mostly inhibitors; 310,000 compounds, 5.4% hits; AID 2551, 2010; further: nearly all actives have a fitted effect of over 60% in size
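Read-out: Photinus luciferase luminescence; inhibitors lower reporter signal. Insect Schneider cells with Gal4-ROR gamma fusion under metallothionein promoter, UAS reporter; 700 uM final copper sulfate induction, 20 hr, ambient temperature.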
DT40 TDP1 CPT: qHTS for Inhibitors of human tyrosyl-DNA phosphodiesterase 1 (TDP1): qHTS in cells in presence of CPT; chicken DT40 Tdp1-/-;hTDP1 cells + 20 nM CPT, ATP luminescence, 48 h; Potency, µM (titrated, usually from 46.2 µM), for inactives: top-dose activity change, negative = growth inhibition, actives largely listed as inhibitors; 420,000 compounds, 12% hits; AID 686979, 2013; further: nearly all actives have a fitted effect of over 55% in size
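Chicken DT40 Tdp1-/- cells stably complemented with human TDP1 were seeded at 400 cells/well in medium containing 20 nM camptothecin, exposed to pin-transferred compounds, and grown at 37 °C for at least 48 hr. Viability was read as ATP luminescence.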
TDP1 cell noCPT: qHTS for Inhibitors of human tyrosyl-DNA phosphodiesterase 1 (TDP1): qHTS in cells in absence of CPT; DT40 Tdp1-/- hTDP1 cells, no CPT, ATP luminescence, 48 h; Potency, µM (titrated, usually from 46.2 µM), for the others: at the highest dose activity change, negative = growth inhibition, most hits filed as inhibitors; 420,000 compounds, 15% hits; further: nearly all actives have a fitted effect of over 55% in size
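Cells were dispensed at 400 per well, compounds added by pin tool, plates incubated ≥48 hr at 37 °C, then CellTiter-Glo added for 30 min at room temperature before luminescence reading. Line: DT40 Tdp1-/- complemented with hTDP1; camptothecin omitted.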
VP16 counter: VP16 counterscreen qHTS for inhibitors of ROR gamma transcriptional activity | Drosophila S2 Gal4-VP16 UAS-luciferase, luminescence, 20 h | 310,000 compounds, 3.5% hits | AID 2546, 2010 | Potency, µM (series often up to 53.6 µM), without a hit: top-dose activity, negative = inhibition, most hits filed as inhibitors;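 further: Gal4-VP16 expression switched on by copper sulfate through the metallothionein promoter; nearly all actives have a fitted effect of over 50% in size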
TDP1 block: qHTS Assay for Inhibitors of Tyrosyl-DNA Phosphodiesterase (TDP1). recombinant TDP1, AlphaScreen DNA substrate cleavage. 350,000 compounds, 0.28% hits. Potency, µM (highest dose often 130 µM), for the others: at the top dose activity change, negative = inhibition, most hits filed as inhibitors. AID 485290, 2010; further: nearly all actives have a fitted effect of over 40% in size
Target sequence (Q9NUW8 whole entry, looked up): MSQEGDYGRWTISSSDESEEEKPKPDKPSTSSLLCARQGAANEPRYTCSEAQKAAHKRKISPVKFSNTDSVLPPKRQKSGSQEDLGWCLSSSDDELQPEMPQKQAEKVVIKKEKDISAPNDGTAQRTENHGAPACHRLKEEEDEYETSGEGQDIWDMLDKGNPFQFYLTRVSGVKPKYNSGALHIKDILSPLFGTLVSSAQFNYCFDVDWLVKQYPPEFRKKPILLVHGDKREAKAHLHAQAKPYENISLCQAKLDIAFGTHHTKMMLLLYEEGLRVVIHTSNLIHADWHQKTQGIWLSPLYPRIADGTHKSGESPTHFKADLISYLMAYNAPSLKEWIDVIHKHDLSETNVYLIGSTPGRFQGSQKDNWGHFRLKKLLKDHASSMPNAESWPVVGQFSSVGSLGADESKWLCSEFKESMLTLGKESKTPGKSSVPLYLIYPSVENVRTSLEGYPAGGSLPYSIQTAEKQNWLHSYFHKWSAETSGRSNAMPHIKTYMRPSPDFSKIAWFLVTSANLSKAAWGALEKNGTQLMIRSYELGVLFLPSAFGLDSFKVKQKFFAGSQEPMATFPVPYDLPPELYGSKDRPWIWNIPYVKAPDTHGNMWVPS
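Compounds were preincubated with Tdp1 (1 nM final) for 15 min at room temperature before substrate (15 nM final) started a 5 min reaction; beads (10 ug/ml final) were then added for 10 min before AlphaScreen detection.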
Numbers without * were called inactive; ? = inconclusive; nt = no result shown; [ ] = remark or other dose. Rows were chosen to be rich in hits. Some 19% of all compounds tested hit in one or more screens of this group. The call rests on the fitted dose curve; in most records, active means well fitted curve in the direction sought with a large enough effect; inconclusive means small, poorly fitted or top-dose-only effect, or another doubt; inactive means no such curve, though single readings can be large; an effect the other way counts as inactive or inconclusive. On the % scale 0 is the no-effect control and ±100 the full control effect; potency means the concentration at half of the fitted maximal effect.

SMILES	RORg inh	DT40 TDP1 CPT	TDP1 cell noCPT	VP16 counter	TDP1 block
CC(=O)C1=C(C)NC(SCC(=O)Nc2nc3ccccc3s2)=C(C#N)C1c1ccc(Cl)cc1 (stereo not given)	?	?	18µM*	-13%	5%
COc1ccc(C(C)=O)cc1COC(=O)c1cccnc1SC	0%	0%	-13%	-9%	2%
Cc1ccc(-n2cc(CNC(C)c3cnn(C)c3)c(-c3ccc(F)cc3)n2)cc1 (stereo not given)	-27%	18µM*	21µM*	-10%	0%
Cc1cc(NC(=O)C2CCCN(S(=O)(=O)c3ccc(Br)s3)C2)ccc1Br (stereo not given)	nt	?	13µM*	nt	2%
COCCN(Cc1nc2ccccc2c(=O)[nH]1)C(=O)COc1ccccc1-c1ccccc1	nt	?	23µM*	nt	3%
COc1ccc2c(c1)c(=O)oc1cc(OCC(=O)N3CCC(C)CC3)ccc12	-25%	?	21µM*	-23%	nt
CN(C)CCCN(C(=O)c1cc(Cl)sc1Cl)c1nc2cc3c(cc2s1)OCO3	-16%	-41%	-25%	-17%	7%
CCCCCCCN1C(Nc2ccccc2)=NC[C@@H]1Cc1ccccc1	-34%	?	18µM*	-6%	nt
CCCC(=O)Nc1ccc(-c2csc(N/N=C\c3ccncc3)n2)cc1	21%	10µM*	8.2µM*	-4%	7%
CC(OC(=O)c1cc[n+]([O-])cc1)C(=O)Nc1ccc(Cl)cn1 (stereo not given)	23%	-8%	-10%	-4%	5%
O=c1[nH]c(Cc2ccccc2Cl)nc2ccccc12	0%	-5%	-14%	-5%	8%
COC(=O)C(N)Cc1ccc(Cl)cc1 (stereo not given)	nt	-1%	5%	nt	-7%[56.1 µM]
COc1ccc(C2CC(c3cccc(C)c3)n3nc(N)nc3N2)cc1 (stereo not given)	-21%	?	-3%	-27%	-11%
CCN(CC)CCNC(=O)c1ccc2c(=O)n3nc(Nc4ccccc4)sc3nc2c1	nt	5.8µM*	4.6µM*	nt	-1%
O=C(O)CSc1nnc(-c2ccc3c(c2)OCO3)o1	?	-10%	1%	?	3%
O=C(N/N=C/c1ccc(OCc2ccc(F)cc2)cc1)c1ccccc1	32%	-10%	-27%	-11%	4%
CN(C(=O)NC1CCCCC1)[C@H]1C[C@H]2c3[nH]c4ccccc4c3CCN2C(=O)[C@H]1CO	nt	-24%	-29%	nt	nt
COC(=O)c1ccc(C(=O)OC)c(NC(=O)CSc2cccc[n+]2[O-])c1	5µM*	0.92µM*	0.73µM*	3.5µM*	8%
COc1ccc2[nH]cc(CCNc3ccnc(-c4cccc(NS(C)(=O)=O)c4)n3)c2c1	23%	?	10µM*	-7%	4%
COc1ccc(N(Cc2cccs2)C(=O)c2ccco2)cc1	nt	23µM*	?	nt	-5%
O=C(Nc1cccnc1)Nc1ccc(F)c(Cl)c1	21%	-26%	?	-6%	2%
CCOC(=O)N1CCN(CC(O)COc2cc(C)ccc2C(C)C)CC1 (stereo not given)	36%	-29%	8.2µM*	6%	1%
CC(=O)Nc1ccc(-c2ccnc3c2CC(C)(C(=O)NCc2cccc(Cl)c2)O3)cc1 (stereo not given)	nt	?	23µM*	nt	nt
CCOc1ccc(NC(=O)c2sc3nc4c(cc3c2N)CN(Cc2ccccc2)CC4)cc1	nt	?	?	nt	3%
CCC(=O)c1cc(Br)ccc1OCC(=O)N1CCN(S(=O)(=O)c2ccccc2)CC1	nt	?	23µM*	nt	nt
SMILES	RORg inh	DT40 TDP1 CPT	TDP1 cell noCPT	VP16 counter	TDP1 block
CCOC(=O)c1ccc(Nc2ncnc3ccc(C)cc23)cc1	?	-21%	?	-10%	2%
CCS(=O)(=O)c1ncc(Cl)c(C(=O)Nc2ccc(S(=O)(=O)N3CCCC(C)C3)cc2)n1 (stereo not given)	?	0.92µM*	2.3µM*	3.5µM*	8%
COc1ccc(CN(C)C(=O)C2CC(=O)N(c3ccc4c(c3)OCCO4)C2)c(OC)c1 (stereo not given)	nt	21µM*	16µM*	nt	4%
O=C1c2ccccc2NC(c2ccc(Br)o2)N1O (stereo not given)	nt	nt	nt	nt	1%
O=C(NCCc1ccc(Cl)cc1)c1cccn1-c1nnc(N2CCCC2)s1	nt	23µM*	?	nt	11%
O=C(NCc1ccco1)c1ccc2c(c1)N(Cc1ccc(Cl)cc1)C(=O)c1ccccc1S2(=O)=O	nt	?	18µM*	nt	1%
Cc1cc(=O)[nH]c(N/N=C/c2cc(C)n(CC(F)(F)F)c2C)n1	6%	8.2µM*	7.3µM*	1%	6%
OC1(c2cccnc2)CCN(Cc2ccc3c(c2)CN(Cc2cc(F)cc(F)c2)CCO3)CC1	nt	5%[9.04 µM]	?	nt	nt
N#C/C(=C\c1c(N2CCN(c3ccccc3)CC2)nc2ccccn2c1=O)S(=O)(=O)c1ccccc1	-23%	1%	5%	4%	3%
O=C(Nc1nc2ccccc2[nH]1)c1ccccc1OC(F)F	7.9µM*	1%	?	10µM*	0%
Cc1cccc(NC(=O)CNC(=O)CN2C(=O)NC(C)(CCC(C)C)C2=O)c1C (stereo not given)	nt	?	-23%	nt	nt
COc1ccc([N+](=O)[O-])cc1Nc1c2ccccc2nc2ccccc12	?	2.6µM*	2.6µM*	?	-3%
Cc1csc(NC(=O)c2cc(-c3ccccc3)nc3ccccc23)n1	-126%	?	15µM*	?	5%
COc1cc2c(cc1NC(=O)COC(=O)C(CCSC)NC(=O)c1ccccc1Cl)oc1ccccc12 (stereo not given)	10µM*	?	?	?	2%
CC(C)/C=C1\CC/C(=C\c2cccnc2)C1=O	?	?	21µM*	5%	1%
CCCCC1=CC2=CC(=O)C(C)(OC(=O)CC)C(=O)C2=CN1c1ccc(OC)cc1 (stereo not given)	-32%	26µM*	?	3%	6%[12.3 µM]
CN1C2CCC1/C(=C\c1ccccc1)C(=O)/C2=C\c1ccccc1	-22%	12µM*	6.5µM*	-7%	8%
O=C1OC(Nc2nc(-c3ccc(F)cc3)cs2)c2ccccc21 (stereo not given)	-14%	15µM*	23µM*	-9%	nt
COc1ccc(/C(C)=N/N2CCCCC2)c(O)c1	22%	-1%	-5%	-5%	nt
Cc1cc(C)cc(NC2=C(c3ccccc3)C(=O)c3ccccc32)c1	nt	21µM*	?	nt	12%
CC(=O)Nc1cc2c(cc1NC(=O)Cn1nc(-c3ccccc3F)ccc1=O)OCCO2	-14%	-8%	-18%	3%	6%
O=C(Nc1cc(Cl)ccc1Oc1ccccc1)c1ccccc1F	-5%	?	?	-2%	5%
COc1ccc(Cc2c(C3CCCCC3)nc3ccc(Cl)cn23)c(C)c1	nt	-29%	?	nt	nt
COc1ccc(-c2nsc(NC(=O)C(C)Oc3ccc(Cl)c(C)c3)n2)cc1 (stereo not given)	nt	23µM*	?	nt	0%
